# Rows were chosen to be rich in hits. Some 15% of all compounds tested hit in one or more screens of this group.
# Pf growth 96h = Primary qHTS for delayed death inhibitors of the malarial parasite plastid, 96 hour incubation; P. falciparum luciferase reporter growth, 96 h; Potency, µM (series often up to 28.7 µM), without a hit: top-dose activity change, negative = inhibition, hits mostly inhibitors; hit rate 6.9% among 320,000; note: potency is the fitted concentration of half-maximal effect; % is set by controls: 0 for no effect and ±100 for the full control effect
#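 Erythrocytes infected with luciferase-expressing P. falciparum were dispensed at 2% hematocrit and 0.05% parasitemia (final), then incubated with compounds 96 hours at 37 C in 5% CO2. Luminescence after detection reagent addition reported growth.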
# Pf growth 48h = Primary qHTS for delayed death inhibitors of the malarial parasite plastid, 48 hour incubation | Potency, µM (series often up to 28.7 µM), inactives show at the highest dose activity change, negative = inhibition, usual class: inhibitors | hit rate 5.9% among 310,000 | P. falciparum luciferase growth in erythrocytes, 48 h; note: potency is the fitted concentration of half-maximal effect; % is set by controls: 0 for no effect and ±100 for the full control effect
#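 A one-generation exposure of luciferase-tagged malaria parasites in RPMI 1640/Albumax erythrocyte culture, 37 C and 5% CO2. Inhibition is inferred from decreased luminescence after adding detection reagent.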
# SARS PLpro yeast = qHTS of Yeast-based Assay for SARS-CoV PLP | Potency, µM (top dose mostly 32.9 µM), without a hit: top-dose activity, positive = growth rescue, actives largely listed as activators | S. cerevisiae expressing SARS-CoV PLpro, growth rescue | hit rate 0.19% among 330,000; calls by dose curve; note: potency is the fitted concentration of half-maximal effect; 0% is about no effect; nearly all actives have a fitted effect of over 55% in size
# Sm TGR block = qHTS Assay for the Inhibitors of Schistosoma Mansoni Peroxiredoxins; purified TGR, DTNB reduction, TNB absorbance 405 nm; hit rate 3% among 360,000; Potency, µM (top dose mostly 114 µM), without a hit: at the highest dose activity change, negative = inhibition, actives largely listed as inhibitors; Schistosoma mansoni thioredoxin glutathione reductase (TGR), Q962Y6; note: potency is the fitted concentration of half-maximal effect; % is set by controls: 0 for no effect and ±100 for the full control effect; nearly all actives have a fitted effect of over 60% in size
#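 Kinetic colorimetric format: TGR-catalysed, NADPH-driven DTNB reduction monitored via TNB absorbance. Enzyme dispensed at 20 nM; compound exposure 15 min at room temperature before reaction start.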
# HCMV antiviral = qHTS Assay for inhibitors of the human cytomegalovirus (HCMV) | HFF cells, HCMV-luciferase reporter, 72 h; active compounds read low | activity change, negative = inhibition, % at 57.5 µM | hit rate 4.5% among 410,000; in the data active = activity change below about -60%; inconclusive = no clear call, values can overlap the other calls; inactive = above about -39%; note: % is set by controls: 0 for no effect and ±100 for the full control effect
#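 Two-dose cell screen: HFF monolayers treated with compounds and infected with luciferase-expressing HCMV at 1 PFU/cell, 72 h at 37C, then lysed for luciferase measurement.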
# HCV inhibitor = qHTS Assay for Inhibitors of Hepatitis C Virus (HCV); Huh7.5.1 HCVcc-Cre infection, luciferase reporter, 44 h; Potency, µM (titrated, usually from 41.8 µM), for inactives: top-dose activity change, negative = inhibition, most hits filed as inhibitors; hit rate 3.4% among 340,000; note: potency is the fitted concentration of half-maximal effect; % is set by controls: 0 for no effect and ±100 for the full control effect
#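 A cell-based infection assay in which seeded cells (1,000 per well) receive test compound after 4 h, are inoculated with HCVcc-Cre at approximately 0.5 moi, and are incubated 44 h before luminescence detection.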
# * marks the source's active call; other numbers are inactive results; ? = inconclusive; / = no result given. Unless noted, calls come from the whole dose curve; as a rule, active = well fitted curve in the direction sought with a large enough effect; inconclusive = small, poorly fitted or top-dose-only effect, or another doubt; inactive = no such curve, though single readings can be large; an effect the other way counts as inactive or inconclusive.
SMILES,Pf growth 96h,Pf growth 48h,SARS PLpro yeast,Sm TGR block,HCMV antiviral,HCV inhibitor
N#Cc1ccc(OCC(=O)Nc2cc(S(=O)(=O)N3CCCCC3)ccc2N2CCCCC2)cc1,?,1%,18%,-6%,-35,?
C=CCNCCCCOc1ccc(OCc2ccccc2)cc1,0%,-12%,-1%,/,-69*,?
COc1ccc(N2C(=O)C(Cl)=C(Nc3ccccc3OC)C2=O)cc1,-1%,37%,-24%,-1%,26,23%
COc1ccccc1NC(=O)CCc1nnc2ccc(N3CCN(C)CC3)nn12,?,12%,-2%,-6%,-11,3%
CCC(=O)NC(c1ccc(OC)c(OC)c1)c1cc(Cl)c2cccnc2c1O (configuration not stated),54%,1µM*,1%,-3%,-110*,?
CCOc1ccc(-n2nc3ccc(NC(=O)c4ccc(C)cc4C)cc3n2)cc1,/,/,/,27%,-17,/
COc1ccc(CNc2ncc(-c3ccc(Br)cc3)n2C)cc1OC,13µM*,?,3%,4%,-23,?
CC1SC(=S)N(c2ccc(N(C)C)cc2)C1=O (configuration not stated),?,?,-5%,-23%,-71*,?
CCN(C(=O)CN1CCN(S(=O)(=O)c2ccccc2C(F)(F)F)CC1)c1c(N)n(Cc2ccccc2)c(=O)[nH]c1=O,?,-13%,24%,-18%,-35,10%
CC(C)CNS(=O)(=O)c1ccc(CCC(=O)NCc2ccncc2)cc1,-6%,-15%,1%,8%,-5,6%
CC1(C)OC(=O)C2=C(C[C@@H](C3CCCCC3)O[C@H]2c2ccc(Cl)cc2)O1,/,/,/,/,9,/
COc1ccc(Nc2nc(-c3ccccc3)nc3ccccc23)c(OC)c1,?,?,-3%,2%,?,2µM*
CC(C)CCNC(=O)c1onc(CSc2nc3ccccc3[nH]2)c1C(=O)NCCC(C)C,2.3µM*,?,0%,0%,?,18%
COC(=O)[C@]12CCCCC=C1N(Cc1cccc3ccccc13)C(=O)[C@H](CC(=O)N1CCSCC1)C2,/,/,/,/,7,/
COc1ccc2cc3cc(C(=O)NCCN4CCN(Cc5ccccc5)CC4)oc3nc2c1,11%,?,-1%,-22%,-29,2%
NS(=O)(=O)c1ccc(CCNC(=O)COC(=O)C2COc3ccccc3O2)cc1 (configuration not stated),/,/,0%,/,5,1%
COc1ccc(CCNC(=O)CSc2cn(Cc3cccc(C)c3)c3ccccc23)cc1OC,9.3µM*,?,-8%,1%,24,10µM*
Cc1nc2ccc(S(=O)(=O)N(CC(=O)Nc3cccc(Cl)c3)Cc3ccccc3)cc2s1,/,/,/,-5%,-24,/
CN(C(=O)c1ccc2c(c1)N(Cc1cccc(Cl)c1)C(=O)c1ccccc1S2(=O)=O)C1CCCCC1,/,/,/,17%,-79*,/
COc1cccc(NC(=O)CN2C(=O)c3cccnc3Oc3ccc(Cl)cc32)c1,2%,13µM*,4%,6%,67,?
ClCc1ncc(-c2ccc(Cl)cc2)o1,-14%,-4%,0%,25µM*,?,-5%
COc1ccc(OCC(=O)N2CCN(S(=O)(=O)c3ccc4c(c3)OCCO4)CC2)cc1,/,/,/,/,-8,/
O=C(Nc1ccc(S(=O)(=O)N2CCN(Cc3ccccc3)CC2)cc1)c1cnccn1,?,-6%,-4%,?,-86*,6.3µM*
c1ccc(-c2cccc(-c3ccccc3)n2)cc1,45%,/,0%,0%,-65*,-1%
CNc1nc(NCc2ccccc2)c2sccc2n1,/,/,/,/,-6,/
SMILES,Pf growth 96h,Pf growth 48h,SARS PLpro yeast,Sm TGR block,HCMV antiviral,HCV inhibitor
Cc1[nH]c2ccc(Br)cc2c(=O)c1CN1CCCCCC1,64%,10µM*,1%,-1%,-29,-21%
Cc1ccc2[nH]c(CSc3nnc(COc4ccccc4C)n3C)cc(=O)c2c1,/,/,/,0%,-39,/
COCc1cc(CN2CCCC2)c(O)c2ncccc12,?,2.9µM*,0%,?,-95*,2.8µM*
CCCS(=O)(=O)c1c(S(=O)(=O)CCC)c2cnccn2c1C(=O)c1ccc(OC)cc1,?,10µM*,-1%,-28%,26,19%
CCCc1cc(=O)n2[nH]c(NCc3ccccc3OC)nc2n1,/,/,/,-1%,16,/
COc1cc(NC(=O)c2cccnc2Sc2ccc(C)c(C)c2)cc(OC)c1OC,10µM*,?,7%,-1%,-35,0%
O=C(/C=C/c1ccco1)Nc1ccc(C(=O)N2CCOCC2)cc1,9.3µM*,2%,-12%,13µM*,-16,7%
C=CC(=O)Nc1ccc(N(C)c2ccnc(Nc3ccc(N4CCN(C)CC4)cc3)n2)cc1,/,/,17%,/,83,?
CCOC(=O)Cc1csc(NC(=O)/C=C/c2ccco2)n1,-8%,59%,-2%,11µM*,0,-5%
Cc1ccc(NC(=O)CCCSc2ccccc2)cc1S(=O)(=O)N1CCOCC1,?,?,0%,7%,-6,?
COc1ccc(-c2cc3ccccc3n2CC(O)Cn2nc(C)cc2C)cc1 (configuration not stated),0%,2.3µM*,-12%,-13%,-10,?
Cc1ccc(S(=O)c2ccc(NC(=O)C3CC3)cc2C#N)cc1 (configuration not stated),-15%,?,-1%,0%,-66*,?
O=C(NCCCc1nc2ccccc2n1Cc1cccc(Cl)c1)c1ccco1,/,/,/,-18%,-76*,/
COc1ccc(CCNc2oc(COc3ccccc3F)nc2C#N)cc1OC,157%,?,-14%,?,-3,?
COc1ccc(NC(=O)CCc2c(C)nc3c(c2C)c(=O)n(C)c(=O)n3C)c(OC)c1,/,/,/,7%,-76*,/
COc1ccc(NC(=O)N(C)[C@H]2C[C@H]3c4[nH]c5ccc(-c6ccc(OC)cc6)cc5c4CCN3C[C@H]2[C@H](C)O)cc1,/,/,/,/,-104*,/
CCOc1ccc(NC(=O)CCCn2c(C)c3cnn(-c4ccccc4)c(=O)c3c2C)cc1,/,/,/,2%,-8,/
CC1(C2CC2)NC(=O)N(CC(=O)NCc2ccc(Cl)cc2Cl)C1=O (configuration not stated),-6%,3%,4%,-12%,55,18%
CCc1ccccc1NC(=O)C1CCCN(c2ncnc3onc(-c4ccc(F)cc4)c23)C1 (configuration not stated),?,?,3%,-13%,-7,-6%
